Experiment in all cases: DAPPL (digital affinity profiling via proximity ligation, sequencing); 10 mM Tris-HCl pH 7.5, 50 mM NaCl, 1 mM DTT, 4% glycerol, room temperature, 30 min; GST-TFs on glutathione beads, 16-mer random dsDNA library, 0.1% formaldehyde crosslink after washing; high values mean tight binding
What all share (conditions): protein: recombinant; tags: N-terminal GST; dsDNA, one strand shown

Test [1] has as its target T1, FLI1 (Homo sapiens, UniProt Q01543 1-452).
T1 sequence: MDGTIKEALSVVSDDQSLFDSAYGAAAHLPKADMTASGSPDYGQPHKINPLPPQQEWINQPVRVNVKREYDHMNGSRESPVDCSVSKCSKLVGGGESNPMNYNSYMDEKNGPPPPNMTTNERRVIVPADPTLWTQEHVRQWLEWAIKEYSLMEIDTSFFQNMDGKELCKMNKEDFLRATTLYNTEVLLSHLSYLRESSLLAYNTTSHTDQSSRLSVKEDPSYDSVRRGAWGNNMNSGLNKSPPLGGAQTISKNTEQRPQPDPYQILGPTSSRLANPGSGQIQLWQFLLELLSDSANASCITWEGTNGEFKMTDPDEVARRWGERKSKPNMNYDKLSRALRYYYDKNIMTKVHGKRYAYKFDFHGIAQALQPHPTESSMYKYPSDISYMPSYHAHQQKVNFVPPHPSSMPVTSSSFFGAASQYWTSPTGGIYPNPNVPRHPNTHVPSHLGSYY
The gist of the method:
(§1)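 Each value of binding signal is a hexamer's read frequency for a factor divided by the same hexamer's frequency in the tag-only sample. Barcoded, bead-captured GST fusions of human transcription factors made in yeast were pooled with that sample and incubated with 200 nmole of a random double-stranded 16-mer DNA library in Tris/NaCl/DTT/glycerol buffer at room temperature for 30 min. Washing, 0.1% formaldehyde crosslinking, proximity ligation, PCR and Illumina NextSeq500 sequencing followed.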

Test [2] has as its target T2, ELK1 (Homo sapiens, UniProt P19419 1-428).
T2 sequence: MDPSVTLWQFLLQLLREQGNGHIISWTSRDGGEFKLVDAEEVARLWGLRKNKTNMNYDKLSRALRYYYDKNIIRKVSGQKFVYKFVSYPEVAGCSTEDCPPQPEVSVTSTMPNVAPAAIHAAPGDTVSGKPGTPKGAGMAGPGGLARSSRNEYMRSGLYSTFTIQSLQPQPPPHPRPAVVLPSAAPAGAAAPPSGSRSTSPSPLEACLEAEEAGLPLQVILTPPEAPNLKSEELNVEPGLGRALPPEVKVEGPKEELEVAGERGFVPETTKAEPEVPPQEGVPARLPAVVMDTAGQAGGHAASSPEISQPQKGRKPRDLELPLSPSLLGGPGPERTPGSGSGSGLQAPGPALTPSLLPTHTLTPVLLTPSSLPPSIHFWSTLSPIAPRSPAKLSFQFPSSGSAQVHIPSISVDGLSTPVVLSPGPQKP
In outline: as §1

The target in test [3] is T3, GABPA (Homo sapiens, UniProt Q06546 1-454).
T3 sequence: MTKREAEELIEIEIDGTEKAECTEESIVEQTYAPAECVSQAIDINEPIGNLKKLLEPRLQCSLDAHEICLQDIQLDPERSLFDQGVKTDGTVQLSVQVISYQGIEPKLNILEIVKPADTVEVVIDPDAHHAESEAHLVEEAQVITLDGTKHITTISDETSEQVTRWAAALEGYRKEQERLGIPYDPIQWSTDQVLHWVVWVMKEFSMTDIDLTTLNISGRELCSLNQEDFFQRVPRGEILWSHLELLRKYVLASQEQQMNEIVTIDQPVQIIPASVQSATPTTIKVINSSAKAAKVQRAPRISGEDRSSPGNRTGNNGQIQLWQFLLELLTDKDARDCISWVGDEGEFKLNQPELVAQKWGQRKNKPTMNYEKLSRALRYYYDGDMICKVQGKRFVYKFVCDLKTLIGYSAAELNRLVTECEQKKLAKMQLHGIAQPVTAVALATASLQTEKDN
The gist of the method:
as §1

Test [4] addresses T4, ERG (Homo sapiens, UniProt P11308 1-479).
T4 sequence: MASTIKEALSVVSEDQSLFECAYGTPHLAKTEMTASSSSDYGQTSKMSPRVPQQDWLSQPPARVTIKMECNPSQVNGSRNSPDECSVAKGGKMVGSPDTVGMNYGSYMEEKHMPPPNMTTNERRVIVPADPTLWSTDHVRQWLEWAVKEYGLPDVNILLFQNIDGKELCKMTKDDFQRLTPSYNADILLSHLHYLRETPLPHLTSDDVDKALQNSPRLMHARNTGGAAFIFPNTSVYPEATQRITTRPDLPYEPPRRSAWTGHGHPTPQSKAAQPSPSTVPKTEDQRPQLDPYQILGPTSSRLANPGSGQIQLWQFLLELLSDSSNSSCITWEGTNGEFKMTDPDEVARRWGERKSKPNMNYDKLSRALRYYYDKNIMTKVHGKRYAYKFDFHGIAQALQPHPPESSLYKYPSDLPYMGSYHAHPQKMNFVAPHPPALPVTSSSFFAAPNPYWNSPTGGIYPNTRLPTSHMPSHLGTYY
In outline:
as §1

Test [5] has as its target ELF1 (Homo sapiens, UniProt P32519 1-619). The gist of the method:
as §1

The target in test [6] is T5, EHF (Homo sapiens, UniProt Q9NZC4 1-300).
T5 sequence: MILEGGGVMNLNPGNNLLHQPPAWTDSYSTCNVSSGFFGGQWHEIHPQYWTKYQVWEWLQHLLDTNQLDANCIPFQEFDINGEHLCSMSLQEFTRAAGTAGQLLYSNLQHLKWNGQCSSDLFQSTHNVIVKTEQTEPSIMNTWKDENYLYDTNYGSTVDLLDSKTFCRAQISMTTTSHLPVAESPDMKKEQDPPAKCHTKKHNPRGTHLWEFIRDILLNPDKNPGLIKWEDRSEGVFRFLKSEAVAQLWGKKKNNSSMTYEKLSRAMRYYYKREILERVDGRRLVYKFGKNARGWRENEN
In outline: as §1

Test [7] has as its target SPI1 (Homo sapiens, UniProt P17947 1-270). In outline:
as §1

For test [8], the target named is SPIB (Homo sapiens, UniProt Q01892 1-262). In outline: as §1
SPIB, sequence (Q01892 whole entry): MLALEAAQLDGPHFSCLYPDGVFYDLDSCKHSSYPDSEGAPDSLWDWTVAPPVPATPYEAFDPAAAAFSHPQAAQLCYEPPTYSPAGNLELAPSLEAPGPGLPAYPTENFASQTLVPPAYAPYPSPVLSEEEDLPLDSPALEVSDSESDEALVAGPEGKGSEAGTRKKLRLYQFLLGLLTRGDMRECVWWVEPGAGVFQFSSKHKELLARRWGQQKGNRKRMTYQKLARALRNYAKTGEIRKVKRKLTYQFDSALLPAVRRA
The target in test [9] is T6, ELK3 (Homo sapiens, UniProt P41970 1-407).
T6 sequence: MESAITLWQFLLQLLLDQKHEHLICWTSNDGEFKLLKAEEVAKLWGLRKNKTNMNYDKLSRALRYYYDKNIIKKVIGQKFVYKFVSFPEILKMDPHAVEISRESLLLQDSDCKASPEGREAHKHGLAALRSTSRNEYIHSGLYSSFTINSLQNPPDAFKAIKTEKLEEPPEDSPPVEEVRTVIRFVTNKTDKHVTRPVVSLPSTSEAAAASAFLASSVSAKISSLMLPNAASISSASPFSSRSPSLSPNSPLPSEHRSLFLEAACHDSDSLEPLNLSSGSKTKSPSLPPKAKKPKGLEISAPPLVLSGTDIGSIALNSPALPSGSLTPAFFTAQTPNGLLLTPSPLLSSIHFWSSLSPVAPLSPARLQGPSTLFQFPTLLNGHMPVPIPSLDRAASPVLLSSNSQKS
In outline: as §1

In test [10] the target is T7, FEV (Homo sapiens, UniProt Q99581 1-238).
T7 sequence: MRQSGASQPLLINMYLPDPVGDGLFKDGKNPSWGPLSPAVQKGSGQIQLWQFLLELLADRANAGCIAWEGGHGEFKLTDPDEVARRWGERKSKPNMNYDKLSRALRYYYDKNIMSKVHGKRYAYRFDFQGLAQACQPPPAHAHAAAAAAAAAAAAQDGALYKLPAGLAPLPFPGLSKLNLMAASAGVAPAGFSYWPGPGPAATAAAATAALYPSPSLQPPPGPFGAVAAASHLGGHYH
The gist of the method: as §1

The target in test [11] is ETV5 (Homo sapiens, UniProt P41161 1-510). In outline:
as §1

For test [12], the target named is T8, SPIC (Homo sapiens, UniProt Q8N5J4 1-248).
T8 sequence: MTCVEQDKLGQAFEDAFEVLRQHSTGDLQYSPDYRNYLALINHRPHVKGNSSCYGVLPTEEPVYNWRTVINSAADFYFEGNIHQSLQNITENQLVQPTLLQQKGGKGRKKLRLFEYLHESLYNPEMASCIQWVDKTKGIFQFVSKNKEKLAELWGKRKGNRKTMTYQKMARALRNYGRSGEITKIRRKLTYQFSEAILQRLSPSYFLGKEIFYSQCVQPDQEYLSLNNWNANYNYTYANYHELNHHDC
The gist of the method:
as §1

Test [13] addresses ELF4 (Homo sapiens, UniProt Q99607 1-663). The gist of the method:
as §1

For test [14], the target named is T9, ELK4 (Homo sapiens, UniProt P28324-2 1-405).
T9 sequence: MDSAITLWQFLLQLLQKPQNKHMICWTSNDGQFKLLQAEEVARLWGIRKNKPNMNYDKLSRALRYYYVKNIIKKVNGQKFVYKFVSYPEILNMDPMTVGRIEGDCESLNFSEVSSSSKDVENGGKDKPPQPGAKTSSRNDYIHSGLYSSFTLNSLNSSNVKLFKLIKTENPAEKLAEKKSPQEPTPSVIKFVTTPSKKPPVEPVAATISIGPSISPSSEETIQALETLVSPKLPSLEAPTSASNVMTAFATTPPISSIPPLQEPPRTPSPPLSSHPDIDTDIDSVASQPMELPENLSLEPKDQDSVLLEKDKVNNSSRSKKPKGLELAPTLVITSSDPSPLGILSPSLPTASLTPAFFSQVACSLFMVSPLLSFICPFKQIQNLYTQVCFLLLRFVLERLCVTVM
The gist of the method:
as §1

Test [15] deals with T10, ETV2 (Homo sapiens, UniProt O00321 1-342).
T10 sequence: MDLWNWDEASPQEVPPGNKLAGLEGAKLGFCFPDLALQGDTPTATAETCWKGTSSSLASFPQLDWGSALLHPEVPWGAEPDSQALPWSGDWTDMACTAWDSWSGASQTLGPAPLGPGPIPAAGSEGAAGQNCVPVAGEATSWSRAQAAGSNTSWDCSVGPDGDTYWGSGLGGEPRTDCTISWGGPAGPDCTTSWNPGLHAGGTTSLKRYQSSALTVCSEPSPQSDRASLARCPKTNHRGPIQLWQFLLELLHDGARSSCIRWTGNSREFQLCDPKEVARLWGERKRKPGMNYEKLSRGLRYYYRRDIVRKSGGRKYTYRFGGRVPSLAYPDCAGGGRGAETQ
The gist of the method: as §1

The target of test [16] is T11, ELF3 (Homo sapiens, UniProt P78545 1-371).
T11 sequence: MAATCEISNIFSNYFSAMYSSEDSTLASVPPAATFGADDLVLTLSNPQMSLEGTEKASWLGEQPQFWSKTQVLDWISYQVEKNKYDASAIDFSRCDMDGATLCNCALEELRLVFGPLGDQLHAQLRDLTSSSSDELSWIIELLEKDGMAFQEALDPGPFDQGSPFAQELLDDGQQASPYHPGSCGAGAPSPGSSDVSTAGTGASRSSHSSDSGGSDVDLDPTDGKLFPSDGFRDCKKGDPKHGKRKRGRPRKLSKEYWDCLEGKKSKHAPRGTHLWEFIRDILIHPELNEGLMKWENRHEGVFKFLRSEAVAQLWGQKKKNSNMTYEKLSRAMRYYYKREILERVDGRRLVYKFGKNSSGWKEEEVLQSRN
The gist of the method: as §1

For test [17], the target named is ETV1 (Homo sapiens, UniProt P50549 1-477). In outline:
as §1

This is an account of results in publication PMC7862700, “An all-to-all approach to the identification of sequence-specific readers for epigenetic DNA modifications on cytosine”.

ETV5, sequence (P41161 whole entry): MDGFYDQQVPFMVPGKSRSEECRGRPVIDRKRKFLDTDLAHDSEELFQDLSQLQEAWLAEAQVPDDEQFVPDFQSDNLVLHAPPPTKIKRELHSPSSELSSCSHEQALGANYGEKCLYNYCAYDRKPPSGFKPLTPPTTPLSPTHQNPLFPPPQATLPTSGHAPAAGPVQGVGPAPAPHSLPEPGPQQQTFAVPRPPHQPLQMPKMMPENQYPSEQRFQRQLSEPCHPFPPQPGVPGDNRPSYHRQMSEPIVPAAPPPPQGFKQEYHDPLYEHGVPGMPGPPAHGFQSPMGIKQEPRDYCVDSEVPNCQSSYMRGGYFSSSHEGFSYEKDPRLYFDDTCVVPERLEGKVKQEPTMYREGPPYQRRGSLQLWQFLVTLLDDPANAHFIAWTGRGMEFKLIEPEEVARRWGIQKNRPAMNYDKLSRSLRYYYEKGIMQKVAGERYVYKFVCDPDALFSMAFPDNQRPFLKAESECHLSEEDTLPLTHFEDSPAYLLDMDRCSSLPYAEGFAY
ELF4, sequence (Q99607 whole entry): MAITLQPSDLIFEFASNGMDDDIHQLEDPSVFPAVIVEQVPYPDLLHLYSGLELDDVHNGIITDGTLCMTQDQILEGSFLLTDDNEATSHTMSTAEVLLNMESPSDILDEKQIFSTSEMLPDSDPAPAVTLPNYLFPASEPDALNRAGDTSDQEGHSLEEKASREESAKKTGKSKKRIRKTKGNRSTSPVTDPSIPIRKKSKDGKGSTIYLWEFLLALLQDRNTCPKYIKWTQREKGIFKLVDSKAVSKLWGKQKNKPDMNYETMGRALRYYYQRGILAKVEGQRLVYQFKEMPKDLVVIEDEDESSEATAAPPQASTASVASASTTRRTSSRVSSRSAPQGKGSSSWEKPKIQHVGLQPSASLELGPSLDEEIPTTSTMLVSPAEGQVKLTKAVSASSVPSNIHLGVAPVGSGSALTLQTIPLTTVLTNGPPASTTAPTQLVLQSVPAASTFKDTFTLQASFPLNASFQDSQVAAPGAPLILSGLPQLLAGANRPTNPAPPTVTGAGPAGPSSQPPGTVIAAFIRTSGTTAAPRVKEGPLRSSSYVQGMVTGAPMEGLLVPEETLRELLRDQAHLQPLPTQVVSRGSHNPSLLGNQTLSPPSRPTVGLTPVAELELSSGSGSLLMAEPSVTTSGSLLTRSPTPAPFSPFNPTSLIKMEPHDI
ETV1, sequence (P50549 whole entry): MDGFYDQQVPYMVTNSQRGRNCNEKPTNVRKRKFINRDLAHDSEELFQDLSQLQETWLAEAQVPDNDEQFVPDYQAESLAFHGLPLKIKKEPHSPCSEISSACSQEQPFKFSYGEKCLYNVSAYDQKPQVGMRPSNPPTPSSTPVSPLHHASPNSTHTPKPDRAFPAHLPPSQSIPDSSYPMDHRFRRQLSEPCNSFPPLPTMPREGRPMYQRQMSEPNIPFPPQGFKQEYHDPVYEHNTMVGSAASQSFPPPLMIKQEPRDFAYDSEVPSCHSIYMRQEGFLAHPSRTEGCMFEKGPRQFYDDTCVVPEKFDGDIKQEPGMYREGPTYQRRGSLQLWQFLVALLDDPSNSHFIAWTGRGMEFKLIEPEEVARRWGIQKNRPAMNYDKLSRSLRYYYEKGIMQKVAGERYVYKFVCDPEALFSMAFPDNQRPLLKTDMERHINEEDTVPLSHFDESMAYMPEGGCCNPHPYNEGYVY
ELF1, sequence (P32519 whole entry): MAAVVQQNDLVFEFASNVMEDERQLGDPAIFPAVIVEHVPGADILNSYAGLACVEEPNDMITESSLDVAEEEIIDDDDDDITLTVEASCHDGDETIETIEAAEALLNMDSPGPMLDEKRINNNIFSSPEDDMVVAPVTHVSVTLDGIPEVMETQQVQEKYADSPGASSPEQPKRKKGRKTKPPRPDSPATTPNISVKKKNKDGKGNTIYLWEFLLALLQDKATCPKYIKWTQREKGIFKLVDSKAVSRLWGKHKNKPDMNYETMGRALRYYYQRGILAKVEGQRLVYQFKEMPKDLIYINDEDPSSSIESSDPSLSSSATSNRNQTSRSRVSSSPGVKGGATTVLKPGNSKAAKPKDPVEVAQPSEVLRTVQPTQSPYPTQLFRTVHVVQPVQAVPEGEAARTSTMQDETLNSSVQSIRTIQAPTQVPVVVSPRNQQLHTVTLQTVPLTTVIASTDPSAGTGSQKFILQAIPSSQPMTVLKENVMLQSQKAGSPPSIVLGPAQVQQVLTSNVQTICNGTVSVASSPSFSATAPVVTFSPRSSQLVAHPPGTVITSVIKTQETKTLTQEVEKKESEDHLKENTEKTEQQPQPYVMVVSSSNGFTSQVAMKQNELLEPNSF

As to CACATC, the binding signal in [1] was 1.39 fold enrichment (6-mer frequency, TF over GST control); in test [2] it was 1.45 fold enrichment (6-mer frequency, TF over GST control); in test [3] it was 1.33 fold enrichment (6-mer frequency, TF over GST control); in [4], 1.64 fold enrichment (6-mer frequency, TF over GST control); in test [5], 1.4 fold enrichment (6-mer frequency, TF over GST control); in test [6] it was 1.5 fold enrichment (6-mer frequency, TF over GST control). The binding signal was 1.37 fold enrichment (6-mer frequency, TF over GST control) in test [7]; 1.46 fold enrichment (6-mer frequency, TF over GST control) in test [8]; 1.61 fold enrichment (6-mer frequency, TF over GST control) in test [9]; 1.71 fold enrichment (6-mer frequency, TF over GST control) in [10]; 1.5 fold enrichment (6-mer frequency, TF over GST control) in test [11]; 1.31 fold enrichment (6-mer frequency, TF over GST control) in test [12]. In addition, the binding signal was 1.36 fold enrichment (6-mer frequency, TF over GST control) in test [13]; 1.45 fold enrichment (6-mer frequency, TF over GST control) in [14]; 1.44 fold enrichment (6-mer frequency, TF over GST control) in [15]; 1.34 fold enrichment (6-mer frequency, TF over GST control) in test [16]; 1.38 fold enrichment (6-mer frequency, TF over GST control) in test [17].
